Measurements as given in the supplement of paper PMC10849652.
Targets with a hit are over-represented here; the source holds about 8,800 in all. About 0.5% of all pairs of compound and target were hits. A number with no mark means an inactive call.

Key:
Test in all cases: log2 fold change, soluble protein after heating vs DMSO (PISA); higher = thermal stabilisation; K562 lysate, 10 uM; active = over 0.2 and 3.5 SD of the protein, either way, in both replicates (recomputed)
nilotinib = compound: Cc1cn(-c2cc(NC(=O)c3ccc(C)c(Nc4nccc(-c5cccnc5)n4)c3)cc(C(F)(F)F)c2)cn1 [nilotinib]
In short: (§1)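 Values give the log-two fold change in thermal stability against solvent controls, from duplicates. Crude K562 extract at 1 mg/mL protein, made by dounce homogenisation in PBS pH 7.4 with 1 mM MgCl2, was treated with 10 μM compound for 30 min. After 3 min heating across 48°C-58°C, aliquots were pooled, adjusted to 0.5% NP-40 at 4°C and centrifuged at 21,000xg for 90 min. The supernatant was measured by TMTpro 16plex LC-MS/MS with channel sums equalised.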

[1] = compound: Cc1nc(Nc2n[nH]c3c2CN(C(=O)N[C@H](CN(C)C)c2ccccc2)C3(C)C)c2sccc2n1
In short: as §1

dasatinib = compound: Cc1nc(Nc2ncc(C(=O)Nc3c(C)cccc3Cl)s2)cc(N2CCN(CCO)CC2)n1 [dasatinib]
In short: as §1

[2] = compound: Cc1ncc(-c2ccnc(Nc3ccc(S(C)(=O)=O)cc3)n2)n1C(C)C
In short: as §1

[3] = compound: Cn1cc(-c2ccc3c(c2)CCN3C(=O)Cc2cccc(C(F)(F)F)c2)c2c(N)ncnc21
In short: as §1

quisinostat = compound: Cn1cc(CNCC2CCN(c3ncc(C(=O)NO)cn3)CC2)c2ccccc21 [quisinostat]
In short: as §1

tipifarnib = compound: Cn1cncc1[C@@](N)(c1ccc(Cl)cc1)c1ccc2c(c1)c(-c1cccc(Cl)c1)cc(=O)n2C [tipifarnib]
In short: as §1

[4] = compound: NC(=O)Nc1cc(-c2cccc(F)c2)sc1C(=O)N[C@H]1CCCNC1
In short: as §1

[5] = compound: NC(=O)c1cnc(N[C@@H]2CCCC[C@@H]2N)nc1Nc1cccc(-n2nccn2)c1
In short: as §1

[6] = compound: NC1(c2ccc(-c3nc4ccn5c(=O)[nH]nc5c4cc3-c3ccccc3)cc2)CCC1
In short: as §1

[7] = compound: NCC(=O)Nc1ccc(-n2nc(C(F)(F)F)cc2-c2ccc3c(ccc4ccccc43)c2)cc1
In short: as §1

vorinostat = compound: O=C(CCCCCCC(=O)Nc1ccccc1)NO [vorinostat]
In short: as §1

silmitasertib = compound: O=C(O)c1ccc2c(c1)nc(Nc1cccc(Cl)c1)c1ccncc12 [silmitasertib]
In short: as §1

[8] = compound: O=C1NC(=O)C(c2cnc3ccccn23)=C1c1cn2c3c(cc(F)cc13)CN(C(=O)N1CCCCC1)CC2
In short: as §1

entospletinib = compound: c1cn2cc(-c3ccc4cn[nH]c4c3)nc(Nc3ccc(N4CCOCC4)cc3)c2n1 [entospletinib]
In short: as §1

UniProt Q96GS6, sequence (Q96GS6 whole entry, looked up): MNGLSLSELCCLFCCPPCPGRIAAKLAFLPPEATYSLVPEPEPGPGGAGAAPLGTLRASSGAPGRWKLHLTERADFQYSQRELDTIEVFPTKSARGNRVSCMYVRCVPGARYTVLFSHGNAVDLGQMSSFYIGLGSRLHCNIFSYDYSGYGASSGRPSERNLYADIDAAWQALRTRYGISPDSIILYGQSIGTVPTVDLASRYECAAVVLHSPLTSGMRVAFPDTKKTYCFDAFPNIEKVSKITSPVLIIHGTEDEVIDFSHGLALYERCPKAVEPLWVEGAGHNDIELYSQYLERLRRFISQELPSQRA
UniProt O43865, sequence (O43865 whole entry, looked up): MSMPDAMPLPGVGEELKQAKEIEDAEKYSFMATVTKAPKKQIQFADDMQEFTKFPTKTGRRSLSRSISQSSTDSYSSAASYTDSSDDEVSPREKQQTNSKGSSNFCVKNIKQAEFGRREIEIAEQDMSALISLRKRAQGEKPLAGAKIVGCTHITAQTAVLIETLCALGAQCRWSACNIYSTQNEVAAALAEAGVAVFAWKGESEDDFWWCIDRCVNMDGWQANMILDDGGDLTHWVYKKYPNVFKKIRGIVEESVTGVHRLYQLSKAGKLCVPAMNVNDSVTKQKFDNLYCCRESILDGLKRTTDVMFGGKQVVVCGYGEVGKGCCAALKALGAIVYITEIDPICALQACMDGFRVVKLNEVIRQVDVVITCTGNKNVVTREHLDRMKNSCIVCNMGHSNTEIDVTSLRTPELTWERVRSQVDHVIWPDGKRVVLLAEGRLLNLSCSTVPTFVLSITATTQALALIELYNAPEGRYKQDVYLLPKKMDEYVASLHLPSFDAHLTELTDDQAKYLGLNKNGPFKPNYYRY
UniProt Q5JTZ9, sequence (Q5JTZ9 whole entry, looked up): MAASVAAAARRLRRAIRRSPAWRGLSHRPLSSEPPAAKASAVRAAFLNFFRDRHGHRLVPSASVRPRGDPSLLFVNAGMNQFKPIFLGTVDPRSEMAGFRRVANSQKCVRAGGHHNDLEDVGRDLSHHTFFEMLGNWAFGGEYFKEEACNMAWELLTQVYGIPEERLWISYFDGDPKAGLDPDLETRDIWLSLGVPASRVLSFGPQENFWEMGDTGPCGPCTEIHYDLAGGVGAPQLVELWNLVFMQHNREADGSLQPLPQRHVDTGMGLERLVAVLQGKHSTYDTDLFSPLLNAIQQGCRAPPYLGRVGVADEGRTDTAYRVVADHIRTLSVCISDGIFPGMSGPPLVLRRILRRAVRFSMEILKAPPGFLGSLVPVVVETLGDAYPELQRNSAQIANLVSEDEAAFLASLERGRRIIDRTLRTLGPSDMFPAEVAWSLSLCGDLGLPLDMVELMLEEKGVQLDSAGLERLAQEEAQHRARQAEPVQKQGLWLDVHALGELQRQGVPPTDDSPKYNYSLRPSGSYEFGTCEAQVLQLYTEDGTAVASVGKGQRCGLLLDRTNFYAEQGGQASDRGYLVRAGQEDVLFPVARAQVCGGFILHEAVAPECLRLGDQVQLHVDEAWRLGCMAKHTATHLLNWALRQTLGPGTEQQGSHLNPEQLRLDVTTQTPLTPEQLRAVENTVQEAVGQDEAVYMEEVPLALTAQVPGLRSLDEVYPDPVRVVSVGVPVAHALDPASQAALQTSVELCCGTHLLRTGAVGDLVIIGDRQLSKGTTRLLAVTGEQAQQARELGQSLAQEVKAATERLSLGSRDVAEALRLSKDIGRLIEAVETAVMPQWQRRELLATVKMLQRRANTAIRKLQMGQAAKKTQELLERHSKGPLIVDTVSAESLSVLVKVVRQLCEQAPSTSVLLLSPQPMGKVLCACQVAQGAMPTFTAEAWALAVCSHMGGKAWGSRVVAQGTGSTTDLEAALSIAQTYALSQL
UniProt Q9UKA4, sequence (Q9UKA4 whole entry, looked up): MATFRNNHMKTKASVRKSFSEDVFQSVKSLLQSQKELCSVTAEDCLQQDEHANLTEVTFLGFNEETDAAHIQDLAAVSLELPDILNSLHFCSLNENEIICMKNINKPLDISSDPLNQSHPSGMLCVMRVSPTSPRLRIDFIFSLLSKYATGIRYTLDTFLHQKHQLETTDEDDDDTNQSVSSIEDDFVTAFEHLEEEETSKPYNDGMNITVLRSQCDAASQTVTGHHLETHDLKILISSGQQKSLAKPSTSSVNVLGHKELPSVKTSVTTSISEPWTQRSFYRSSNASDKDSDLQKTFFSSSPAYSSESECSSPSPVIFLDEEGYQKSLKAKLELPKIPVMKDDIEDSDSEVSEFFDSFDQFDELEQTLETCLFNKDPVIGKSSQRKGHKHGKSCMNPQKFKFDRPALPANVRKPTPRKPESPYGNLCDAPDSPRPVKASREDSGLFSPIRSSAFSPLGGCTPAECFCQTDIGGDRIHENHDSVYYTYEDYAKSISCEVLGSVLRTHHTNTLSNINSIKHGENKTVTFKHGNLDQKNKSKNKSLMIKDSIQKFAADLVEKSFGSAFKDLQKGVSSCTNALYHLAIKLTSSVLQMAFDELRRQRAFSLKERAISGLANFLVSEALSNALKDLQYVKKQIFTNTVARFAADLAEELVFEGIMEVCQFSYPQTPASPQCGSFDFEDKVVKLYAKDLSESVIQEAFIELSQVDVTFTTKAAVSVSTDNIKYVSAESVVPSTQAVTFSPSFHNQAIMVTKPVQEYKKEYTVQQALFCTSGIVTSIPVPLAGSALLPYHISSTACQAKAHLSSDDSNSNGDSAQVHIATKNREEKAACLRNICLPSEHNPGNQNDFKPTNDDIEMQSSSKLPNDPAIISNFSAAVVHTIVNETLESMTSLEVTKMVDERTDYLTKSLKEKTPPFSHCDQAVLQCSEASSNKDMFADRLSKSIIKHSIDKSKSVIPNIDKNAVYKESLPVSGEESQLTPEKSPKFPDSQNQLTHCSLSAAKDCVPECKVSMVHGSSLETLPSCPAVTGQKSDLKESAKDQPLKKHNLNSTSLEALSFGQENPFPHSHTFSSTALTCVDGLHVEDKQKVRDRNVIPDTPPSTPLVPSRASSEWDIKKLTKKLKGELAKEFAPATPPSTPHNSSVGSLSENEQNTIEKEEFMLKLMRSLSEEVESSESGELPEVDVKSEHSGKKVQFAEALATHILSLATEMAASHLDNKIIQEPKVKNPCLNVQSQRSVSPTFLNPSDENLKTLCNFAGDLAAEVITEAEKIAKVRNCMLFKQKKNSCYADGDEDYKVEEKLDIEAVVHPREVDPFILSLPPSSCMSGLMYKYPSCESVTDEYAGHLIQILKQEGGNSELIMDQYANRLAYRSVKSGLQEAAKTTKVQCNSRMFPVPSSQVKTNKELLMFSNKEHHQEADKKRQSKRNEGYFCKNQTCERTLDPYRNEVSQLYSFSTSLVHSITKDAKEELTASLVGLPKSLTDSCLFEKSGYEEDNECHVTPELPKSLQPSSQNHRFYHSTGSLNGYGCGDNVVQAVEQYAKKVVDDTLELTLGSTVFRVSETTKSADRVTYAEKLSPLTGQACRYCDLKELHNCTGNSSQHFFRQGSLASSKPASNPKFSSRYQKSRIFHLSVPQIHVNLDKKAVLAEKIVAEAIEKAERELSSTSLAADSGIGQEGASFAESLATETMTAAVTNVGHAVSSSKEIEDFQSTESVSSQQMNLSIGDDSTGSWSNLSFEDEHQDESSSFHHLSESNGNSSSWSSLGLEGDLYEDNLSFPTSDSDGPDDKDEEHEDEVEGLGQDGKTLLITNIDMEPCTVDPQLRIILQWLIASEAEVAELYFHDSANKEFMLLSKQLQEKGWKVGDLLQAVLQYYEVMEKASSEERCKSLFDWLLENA
UniProt P52895, sequence (P52895 whole entry, looked up): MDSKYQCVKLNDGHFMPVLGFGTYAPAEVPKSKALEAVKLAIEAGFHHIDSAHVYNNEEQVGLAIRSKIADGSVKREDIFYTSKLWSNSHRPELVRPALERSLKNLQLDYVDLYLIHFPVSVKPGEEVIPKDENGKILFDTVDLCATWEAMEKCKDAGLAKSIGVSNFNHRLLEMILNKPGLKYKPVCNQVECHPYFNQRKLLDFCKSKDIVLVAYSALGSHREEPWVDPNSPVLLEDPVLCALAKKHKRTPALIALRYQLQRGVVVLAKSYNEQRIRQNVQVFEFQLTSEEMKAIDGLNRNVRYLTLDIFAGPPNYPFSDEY
UniProt P31751, sequence (P31751 whole entry, looked up): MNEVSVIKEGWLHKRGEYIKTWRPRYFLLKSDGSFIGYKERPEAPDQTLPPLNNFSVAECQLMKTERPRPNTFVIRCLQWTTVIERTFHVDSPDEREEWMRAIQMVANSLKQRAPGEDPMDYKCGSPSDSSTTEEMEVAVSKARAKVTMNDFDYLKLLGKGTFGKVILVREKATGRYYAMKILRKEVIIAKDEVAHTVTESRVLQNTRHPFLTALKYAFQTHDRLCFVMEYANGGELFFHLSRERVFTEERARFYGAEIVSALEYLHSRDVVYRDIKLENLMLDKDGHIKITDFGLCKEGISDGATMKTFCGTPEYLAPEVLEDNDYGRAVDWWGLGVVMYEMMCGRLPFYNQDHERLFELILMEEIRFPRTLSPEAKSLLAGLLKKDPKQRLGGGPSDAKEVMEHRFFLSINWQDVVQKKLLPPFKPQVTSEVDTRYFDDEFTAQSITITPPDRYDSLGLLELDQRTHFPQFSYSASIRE
UniProt P05091, sequence (P05091 whole entry, looked up): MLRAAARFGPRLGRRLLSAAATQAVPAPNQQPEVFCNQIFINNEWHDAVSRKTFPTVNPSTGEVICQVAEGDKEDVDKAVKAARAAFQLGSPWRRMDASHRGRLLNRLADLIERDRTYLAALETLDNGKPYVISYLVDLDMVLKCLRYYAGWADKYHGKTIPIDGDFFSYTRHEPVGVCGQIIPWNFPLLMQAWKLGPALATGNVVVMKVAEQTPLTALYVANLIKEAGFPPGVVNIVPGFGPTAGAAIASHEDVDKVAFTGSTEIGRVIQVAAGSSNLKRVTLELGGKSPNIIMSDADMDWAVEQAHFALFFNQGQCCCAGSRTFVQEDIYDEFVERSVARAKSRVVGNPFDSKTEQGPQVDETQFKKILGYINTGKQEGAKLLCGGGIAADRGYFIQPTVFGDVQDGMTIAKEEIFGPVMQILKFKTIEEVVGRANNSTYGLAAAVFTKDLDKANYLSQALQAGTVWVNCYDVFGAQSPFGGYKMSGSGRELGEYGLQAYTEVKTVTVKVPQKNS

Row | Target | log2 fold change (nilotinib) | log2 fold change [1] | log2 fold change (dasatinib) | log2 fold change [2] | log2 fold change [3] | log2 fold change (quisinostat) | log2 fold change (tipifarnib) | log2 fold change [4] | log2 fold change [5] | log2 fold change [6] | log2 fold change [7] | log2 fold change (vorinostat) | log2 fold change (silmitasertib) | log2 fold change [8] | log2 fold change (entospletinib)
1 | AP1G2 (UniProt O75843) | -0.013 | -0.046 | -0.081 | -0.019 | 0.048 | -0.006 | 0.063 | 0.005 | -0.012 | -0.125 | 0.071 | -0.31 (active) | -0.03 | 0.008 | 0.018
2 | AKR1C2 (UniProt P52895) | 0.02 | -0.031 | -0.006 | -0.009 | -0.045 | -0.043 | 0 | 0.019 | -0.039 | -0.034 | -0.008 | 0.504 (active) | -0.011 | 0.052 | -0.014
3 | AKT2 (UniProt P31751) | -0.013 | -0.004 | 0.003 | -0.008 | 0.005 | 0.001 | 0.017 | 0.019 | -0.015 | 0.559 (active) | -0.021 | -0.175 | 0.011 | -0.019 | 0.008
4 | AMD1 (UniProt P17707) | -0.05 | -0.04 | -0.031 | -0.001 | 0.055 | -0.145 | -0.005 | 0.151 | 0.229 | -0.022 | 0.071 | -0.076 | 0.062 | 0.499 | 0.211
5 | AHCYL1 (UniProt O43865) | -0.077 | -0.011 | -0.015 | 0.021 | 0.02 | -0.079 | -0.001 | 0.066 | -0.005 | -0.087 | 0.021 | -0.287 (active) | -0.021 | 0.045 | -0.03
6 | ARHGEF1 (UniProt M0QZR4) | 0.009 | -0.031 | -0.058 | -0.016 | 0.022 | -0.02 | 0.01 | 0.015 | 0.017 | -0.015 | 0.019 | -0.392 (active) | 0.023 | 0.004 | 0.003
7 | ACSL1 (UniProt P33121) | -0.004 | -0.002 | -0.132 | 0.013 | 0.05 | 0.007 | -0.013 | 0.034 | -0.025 | -0.04 | -0.092 | -0.221 (active) | 0.138 | -0.031 | -0.027
8 | ALDH2 (UniProt P05091) | 0.028 | -0.017 | 0.014 | -0.013 | 0.001 | 0.121 | 0.039 | 0.001 | 0.016 | -0.003 | -0.068 | 0.627 (active) | 0.009 | 0.019 | -0.009
9 | ADD1 isoform 3 (UniProt P35611) | 0.027 | -0.005 | 0.007 | -0.017 | -0.012 | -0.016 | 0.019 | 0.007 | -0.015 | 0.011 | -0.024 | 0.048 | -0.012 | -0.022 | -0.014
10 | ASNS (UniProt P08243) | -0.004 | -0.008 | -0.039 | -0.018 | 0.025 | 0.027 | 0.017 | 0.027 | -0.01 | -0.028 | 0.006 | -0.373 (active) | -0.01 | -0.008 | 0.029
11 | APOBEC3C (UniProt Q9NRW3) | 0.082 | -0.014 | -0.005 | 0 | 0.042 | -0.144 | -0.024 | -0.067 | -0.001 | 0.028 | 0.055 | -0.278 (active) | 0.043 | -0.066 | -0.007
12 | ANAPC7 (UniProt Q9UJX3) | -0.004 | -0.006 | -0.004 | 0.008 | 0.02 | -0.054 | -0.019 | 0.03 | 0 | -0.018 | -0.035 | -0.218 (active) | 0.023 | 0.007 | 0.046
13 | AGO4 (UniProt Q9HCK5) | -0.152 | 0.07 | 0 | 0.004 | -0.022 | -0.037 | 0.005 | 0.015 | 0.014 | -0.002 | -0.007 | 0.09 | -0.018 | -0.006 | -0.013
14 | ABHD17A isoform 2 (UniProt Q96GS6) | 0.062 | 0.038 | -0.141 | 0.096 | 0.017 | -0.09 | 0.097 | -0.007 | 0.008 | 0.007 | 0.001 | 0.363 (active) | -0.059 | -0.025 | 0.043
15 | ARAP1 (UniProt Q96P48) | -0.009 | -0.029 | -0.036 | -0.032 | 0.013 | -0.072 | -0.041 | 0.029 | 0.006 | 0.003 | -0.04 | -0.379 (active) | 0.017 | -0.014 | -0.012
16 | AGTPBP1 (UniProt Q9UPW5) | 0.077 | -0.205 | 0.038 | 0.1 | -0.032 | -0.197 | 0.207 | 0.038 | 0.045 | 0.115 | 0.125 | -0.033 | -0.012 | 0.11 | 0.035
17 | AARS2 (UniProt Q5JTZ9) | -0.046 | 0.021 | -0.018 | -0.013 | 0.062 | -0.046 | 0.023 | 0.053 | 0.016 | -0.05 | -0.004 | -0.243 (active) | 0.085 | 0.028 | 0.035
18 | AKAP11 (UniProt Q9UKA4) | -0.001 | -0.06 | -0.074 | 0.188 | 0.092 | 0.012 | 0.022 | 0.008 | 0.014 | -0.05 | -0.066 | -0.164 | 0.019 | -0.057 | 0.015
19 | ANLN (UniProt Q9NQW6) | -0.023 | 0.047 | -0.009 | -0.018 | 0.04 | -0.072 | -0.041 | 0.006 | -0.013 | 0.015 | 0.018 | -0.656 (active) | -0.011 | -0.009 | 0
20 | ALDH1B1 (UniProt P30837) | 0.096 | -0.015 | -0.022 | 0.013 | 0.034 | 0.118 | 0.05 | 0.046 | 0.011 | 0.003 | 0.027 | 1.15 (active) | -0.051 | -0.022 | 0.033
21 | ALDH18A1 (UniProt P54886) | 0 | -0.023 | -0.027 | -0.004 | 0.007 | -0.06 | -0.001 | 0.025 | 0.023 | -0.019 | 0.023 | -0.401 (active) | 0.023 | -0.015 | 0.022
